Assay results taken from the supplement of paper PMC9446081.
In all, about 39,000 compounds went through this assay and about 220 (0.56%) showed activity. Many of the other results were omitted from the sample, so actives are more common in it than they were.
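Note: Wild-type cells incubated without shaking, value is the mean of two biological replicates.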

The compounds below were run on Escherichia coli K-12 BW25113 (assay: relative growth (OD600 normalised to plate interquartile mean) (fraction); higher = less growth inhibition, active = 0.2 or less). Details: 50 µM; LB; incubation time: overnight (16-24 h).
`CCCCCOc1ccc(-c2ccc(-c3ccc(C(=O)N[C@H]4C[C@@H](O)[C@@H](O)NC(=O)[C@@H]5[C@@H](O)[C@@H](C)CN5C(=O)[C@H]([C@@H](C)O)NC(=O)[C@H]([C@H](O)[C@@H](O)c5ccc(O)cc5)NC(=O)[C@@H]5C[C@@H](O)CN5C(=O)[C@H]([C@@H](C)O)NC4=O)cc3)cc2)cc1` was tested, and the relative growth was 1.12 (inactive).
In the case of `C[C@H](CO)N1C[C@H](C)[C@@H](CN(C)Cc2ccc3c(c2)OCO3)Oc2ccc(NC(=O)CCCN(C)C)cc2CC1=O`, the relative growth is reported as 0.975 (inactive).
In the case of `Cc1ccc(S(=O)(=O)N(C)C[C@H]2Oc3ccc(NS(=O)(=O)c4ccccc4)cc3CC(=O)N([C@@H](C)CO)C[C@H]2C)cc1`, the relative growth is reported as 0.993 (inactive).
With `C[C@H]1CN([C@@H](C)CO)C(=O)c2cccc(NS(=O)(=O)c3ccccc3)c2O[C@H]1CN(C)S(C)(=O)=O` the relative growth was 0.967 (inactive).
`C[C@H](O)C#Cc1ccc2c(c1)O[C@H](CN(C)C(=O)Cc1ccccn1)[C@H](C)CN([C@@H](C)CO)S2(=O)=O` was tested, and the relative growth was 1.01 (inactive).
For `C[C@@H]1CN([C@@H](C)CO)C(=O)Cc2cc(NS(=O)(=O)c3ccc(F)cc3)ccc2O[C@@H]1CN(C)S(C)(=O)=O`, the relative growth was 1 (inactive).
For `C[C@@H]1CCCCO[C@H](CN(C)S(=O)(=O)c2ccccc2)[C@H](C)CN([C@@H](C)CO)C(=O)c2cc(NC(=O)Nc3ccc(C(F)(F)F)cc3)ccc2O1`, the relative growth was 1 (inactive).
In the case of `Cc1noc(C)c1S(=O)(=O)Nc1ccc2c(c1)CC(=O)N([C@H](C)CO)C[C@@H](C)[C@H](CN(C)Cc1ccncc1)O2`, the relative growth is reported as 0.995 (inactive).
`CO/N=C1\CN(c2nc3c(cc2F)c(=O)c(C(=O)O)cn3C2CC2)C[C@@H]1CN` was tested, and the relative growth was 0.154 (active).
For `COC1C=COC2(C)Oc3c(C)c(O)c4c(O)c(c(C=NN5CCN(C6CCCC6)CC5)c(O)c4c3C2=O)NC(=O)C(C)=CC=CC(C)C(O)C(C)C(O)C(C)C(OC(C)=O)C1C` (configuration not stated), the relative growth was 0.0719 (active).
For `CC(=O)OCC1=C(C(=O)O)N2C(=O)[C@@H](NC(=O)CSc3ccncc3)[C@H]2SC1`, the relative growth was 1.05 (inactive).
With `Nc1nnc(C(=O)c2ccccc2N)s1` the relative growth was 0.951 (inactive).
For `Cc1noc(C)c1S(=O)(=O)N(C)C[C@H]1Oc2c(NS(=O)(=O)c3cn(C)cn3)cccc2C(=O)N([C@H](C)CO)C[C@@H]1C`, the relative growth was 0.992 (inactive).
In the case of `Cn1nc(-c2ccccn2)nc2c(=O)n(C)c(=O)nc1-2`, the relative growth is reported as 0.933 (inactive).
In the case of `CCc1nc2c(OCC(=O)c3ccc(Cl)cc3Cl)cccn2c1N(C)C(=O)COc1ccccc1`, the relative growth is reported as 1.02 (inactive).
In the case of `C[C@@H]1CN([C@H](C)CO)S(=O)(=O)c2ccc(-c3cccc(C#N)c3)cc2O[C@@H]1CN(C)C(=O)c1cccnc1`, the relative growth is reported as 1.01 (inactive).
In the case of `C[C@@H]1CN([C@@H](C)CO)C(=O)c2cc(NS(=O)(=O)c3ccc(F)cc3)ccc2O[C@@H](C)CCCCO[C@H]1CN(C)Cc1ccccc1`, the relative growth is reported as 0.979 (inactive).
For `CN1CCN(c2cc3c(cc2F)c(=O)c(C(=O)O)cn3-c2ccc(F)cc2)CC1.Cl`, the relative growth was 0.0477 (active).
`C[C@@H]1CCCCO[C@H](CN(C)Cc2ccccc2)[C@@H](C)CN([C@H](C)CO)C(=O)c2cc(NC(=O)C3CCCCC3)ccc2O1` was tested, and the relative growth was 0.995 (inactive).
With `O=c1[nH]c(=O)n([C@H]2C[C@H](O)[C@@H](CO)O2)cc1Br` the relative growth was 0.944 (inactive).
`C[C@H]1CN([C@@H](C)CO)C(=O)Cc2cc(NC(=O)C3CCCCC3)ccc2O[C@@H]1CN(C)S(C)(=O)=O` was tested, and the relative growth was 0.992 (inactive).
`O=C(NO)c1cn(-c2cccc(C(=O)N3CCC4(CC3)C(=O)NCN4c3ccccc3)c2)nn1` was tested, and the relative growth was 0.0368 (active).
With `C[C@@H]1CCCCO[C@H](CN(C)Cc2ccccc2)[C@H](C)CN([C@@H](C)CO)C(=O)c2cc(NS(=O)(=O)c3cccs3)ccc2O1` the relative growth was 0.975 (inactive).
In the case of `C[C@H]1c2cccc(O)c2C(=O)C2=C(O)[C@]3(O)C(=O)[C@@H](C(N)=O)C(=O)[C@@H](N(C)C)[C@@H]3[C@@H](O)[C@@H]21`, the relative growth is reported as 0.0376 (active).
`C[C@H]1[C@H](NC(=O)/C(=N\OC(C)(C)C(=O)O)c2csc(N)n2)C(=O)N1S(=O)(=O)O` was tested, and the relative growth was 0.0312 (active).
For `CS(=O)(=O)N(CCC#N)Cc1ccco1`, the relative growth was 1 (inactive).
For `CO[C@@H]1CN(C)C(=O)c2cc(NC(=O)c3ccccc3)ccc2OC[C@@H](C)N(C(=O)CN(C)C)C[C@@H]1C`, the relative growth was 0.926 (inactive).
For `O=C(NCC[C@@H]1CC[C@H](NS(=O)(=O)c2cccc(F)c2)[C@@H](CO)O1)C1CC1`, the relative growth was 0.987 (inactive).
For `O=c1[nH]c(=O)n(C2CC(O)C(CO)O2)cc1I` (configuration not stated), the relative growth was 1.06 (inactive).
For `C[C@H]1CCCCO[C@H](CN(C)C(=O)Nc2ccc(F)cc2)[C@@H](C)CN([C@@H](C)CO)C(=O)c2cc(NS(=O)(=O)c3ccc(Cl)cc3)ccc2O1`, the relative growth was 0.987 (inactive).
For `C[C@@H]1CN([C@H](C)CO)C(=O)c2cc(NS(=O)(=O)c3ccccc3)ccc2O[C@@H](C)CCCCO[C@H]1CN(C)Cc1ccc(C(F)(F)F)cc1`, the relative growth was 1.07 (inactive).
In the case of `Nc1nc(/C(=C/CC(=O)O)C(=O)N[C@@H]2C(=O)N3C(C(=O)O)=CCS[C@H]23)cs1`, the relative growth is reported as 1.01 (inactive).
With `COC(=O)c1c(C)cc(OC(=O)c2c(C)cc(O)c(C=O)c2O)c(C)c1O` the relative growth was 0.867 (inactive).
With `COc1ccc(S(=O)(=O)Nc2ccc3c(c2)CC(=O)N([C@H](C)CO)C[C@H](C)[C@H](CN(C)C(=O)Nc2c(C)noc2C)O3)cc1` the relative growth was 1.02 (inactive).
`CO[C@H]1CN(C)C(=O)c2cc(NC(=O)Nc3cccc(F)c3)ccc2OC[C@@H](C)N(C(=O)Nc2c(C)noc2C)C[C@H]1C` was tested, and the relative growth was 0.978 (inactive).
With `C[C@H]1CN([C@@H](C)CO)C(=O)c2cccc(NS(=O)(=O)c3cn(C)cn3)c2O[C@@H]1CN(C)S(=O)(=O)c1cccs1` the relative growth was 1.01 (inactive).
With `NS(=O)(=O)c1cc(-c2nn[nH]n2)c(NCc2cccs2)cc1Cl` the relative growth was 0.965 (inactive).
With `C[C@H]1CN([C@@H](C)CO)C(=O)c2cc(NC(=O)CCCCCC(=O)Nc3ccccc3N)ccc2O[C@H]1CN(C)S(=O)(=O)c1cn(C)cn1` the relative growth was 1.01 (inactive).
In the case of `Cc1oc(=O)oc1CN1CCN(c2cc3c(cc2F)c(=O)c(C(=O)O)c2n3C(C)S2)CC1` (configuration not stated), the relative growth is reported as 0.0438 (active).
For `O=C(Cn1nnc2ccccc2c1=O)Nc1nnc[nH]1`, the relative growth was 0.982 (inactive).
`CN(C)[C@@H]1C(=O)[C@@H](C(N)=O)C(=O)[C@@]2(O)C(=O)[C@H]3C(=O)c4c(O)ccc(Cl)c4[C@@H](O)[C@H]3C[C@@H]12` was tested, and the relative growth was 0.0324 (active).
`CS(=O)(=O)c1cc(F)ccc1N` was tested, and the relative growth was 0.965 (inactive).
